Assay outcomes (PubChem BioAssay)
The list is not random: actives were taken first. Their share in the collection is about 1.6%.
RAD54 branch – blocks human RAD54 Holliday junction branch migration | actives 0.14% (n = 360,000) | FAM/BHQ fluorescence | inhibition, % at 10.4 µM | AID 602329;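 active = mean normalized replicate activity at least 40 and at least half of replicates scoring 40 or more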;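 note: 0% = median of neutral control wells and 100% = median of positive control wells; inhibitors cause a drop in the FAM fluorescence signal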
Vif imaging – inhibitors of HIV Vif. HEK293T cells, Vif self-association by quenched fluorescence, imaging, 24 h. inhibition, % at 7.49 µM. actives 0.35% (n = 340,000). AID 602346; in the data active = inhibition above about 50%, passing the limit was not always enough
Myeloid diff MLP – myeloid differentiation induction | ER-HoxA9 myeloid progenitors, lysozyme-GFP differentiation, flow cytometry | calls only at 10 µM | actives 1% (n = 360,000) | AID 624256;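 active = normalized GFP-positive differentiation at or above the plate's own cutoff, the solvent-only control mean plus 3 SD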;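 note: cells exposed to compound for four days before flow analysis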
Glyco luc inh – blocks N-linked glycosylation in D54 reporter cells; actives 0.23% (n = 360,000); D54 ERlucT glycosylation luciferase reporter, 24 h; percent of 100 nM tunicamycin response; reporter increase, % at 12.5 µM;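 active = mean luciferase reporter signal, scaled so untreated is 0 and the glycosylation-blocking control 100, at or above a set limit in every replicate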;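 note: luciferase carries N-glycosylation sites so blocking glycosylation raises the light; 0% = median of neutral control wells and 100% = median of 100 nM tunicamycin wells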
ABCB6 inh 2 – inhibitors of human ABC transporter ABCB6. Q9NP58. K562-ABCB6 porphyrin accumulation, flow cytometry, 1 h; hits give low values. fluorescence ratio to DMSO, % at 10 µM. actives 0.19% (n = 360,000). AID 602162;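 active = fluorescence ratio to DMSO below 75%, the collection mean minus 3 SD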;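 note: signal is porphyrin accumulated inside mitochondria; 100% equals median channel fluorescence of DMSO control wells; lower ratio means ABCB6 inhibition with less porphyrin fluorescence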
Target sequence (Q9NP58 whole entry, looked up): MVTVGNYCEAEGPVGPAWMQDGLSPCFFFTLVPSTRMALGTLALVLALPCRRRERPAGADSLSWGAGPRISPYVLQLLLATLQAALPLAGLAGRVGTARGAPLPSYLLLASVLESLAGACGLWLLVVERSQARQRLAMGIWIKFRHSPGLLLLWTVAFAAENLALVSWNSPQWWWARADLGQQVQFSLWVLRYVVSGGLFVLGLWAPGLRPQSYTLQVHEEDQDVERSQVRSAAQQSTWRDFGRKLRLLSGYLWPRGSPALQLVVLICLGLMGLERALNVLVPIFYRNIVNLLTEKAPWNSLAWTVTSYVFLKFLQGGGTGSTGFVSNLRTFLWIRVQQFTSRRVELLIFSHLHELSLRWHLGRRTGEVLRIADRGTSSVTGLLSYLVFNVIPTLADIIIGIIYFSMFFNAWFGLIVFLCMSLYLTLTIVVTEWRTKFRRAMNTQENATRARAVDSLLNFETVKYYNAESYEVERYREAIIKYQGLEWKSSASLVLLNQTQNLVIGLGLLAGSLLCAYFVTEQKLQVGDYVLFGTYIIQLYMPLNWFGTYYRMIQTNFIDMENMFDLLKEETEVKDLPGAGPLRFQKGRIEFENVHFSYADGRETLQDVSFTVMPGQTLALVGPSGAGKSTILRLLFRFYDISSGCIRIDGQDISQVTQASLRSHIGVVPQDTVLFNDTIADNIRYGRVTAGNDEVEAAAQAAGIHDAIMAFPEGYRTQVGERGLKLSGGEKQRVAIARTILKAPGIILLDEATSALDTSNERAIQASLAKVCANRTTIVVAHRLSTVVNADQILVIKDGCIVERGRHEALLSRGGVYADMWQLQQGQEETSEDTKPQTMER
Myeloid diff CP1 – myeloid differentiation induction; shares compounds with Myeloid diff MLP; ER-HoxA9 myeloid progenitors, GFP/Mac1 double-positive flow; calls only; actives 2% (n = 2,300); AID 651706;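 active = share of green or green-and-red cells above 9 and 9% in run 1 or 4 and 3% in run 2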
GFP autofluor – compound fluorescence in myeloid differentiation counter-screen; shares compounds with Myeloid diff MLP; ER-HoxA9 myeloid progenitors, no estrogen, GFP autofluorescence flow cytometry; vehicle wells 0%, positive control 100%; fluorescence response, % (no concentration beside the values); actives 7.4% (n = 2,300); AID 651707;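 active = over 5% cells positive for green fluorescent reporter, or over 2% positive for both it and APC stain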;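 note: range taken on the double positive population between DMSO and positive control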
An asterisk follows results filed as active; i = inactive; ? = inconclusive; . = no result given; + = active, no number.

SMILES	RAD54 branch	Vif imaging	Myeloid diff MLP	Glyco luc inh	ABCB6 inh 2	Myeloid diff CP1	GFP autofluor
C[C@@H]1CN([C@H](C)CO)C(=O)c2cc(NS(=O)(=O)c3ccccc3)ccc2O[C@@H](C)CCCCO[C@H]1CN(C)Cc1ccc(C(=O)O)cc1	-5	.	.	.	.	.	.
CCCn1cc(S(=O)(=O)CC(=O)NC2CCCCC2)c2ccccc21	.	-11	.	-1	100	i	0
COc1ccc(C=CC(=O)c2ccc(OC)c(OC)c2)cc1O	5	-18	i	?	99	.	.
COc1cccc(NC(=O)CN(C)CC(=O)Nc2ccc3c(c2)OCO3)c1	-1	2	i	3	94	.	.
O=c1[nH]c(CN2CCN(c3ccccc3)CC2)nc2scc(-c3ccccc3)c12	-8	-2	+	-6	112	i	0
Cc1nc2ccc(S(=O)(=O)NCC(=O)N3CCC(C)CC3)cc2s1	1	-7	i	1	90	i	0
CCn1c2ccccc2c2cc(NC(=O)c3cccc(OC)c3)ccc21	8	-4	i	1	102	.	.
CC(C)(C)OC(=O)N(CCc1ccccc1)Cc1ccccc1OCc1cccc(NC(=O)C2CC2)c1	1	-12	+	-12	89	i	0
CC(C)CC#Cc1ccc2c(c1)O[C@H](CN(C)C(=O)c1cccc(F)c1)[C@@H](C)CN([C@H](C)CO)S2(=O)=O	-4	.	.	.	.	.	.
CCCCCC(=O)N1C[C@@H](O)[C@H](n2cc(-c3ccc(F)cc3)nn2)C[C@@H]1c1ccc(OC)cc1	.	3	i	2	101	i	1
CC(C)NC(=O)N(C)C[C@@H]1OCCCC[C@H](C)Oc2ccc(NS(=O)(=O)c3ccc(Cl)cc3)cc2C(=O)N([C@@H](C)CO)C[C@@H]1C	-3	.	.	.	.	.	.
Cc1ccc(C(=O)/C=C\C(=O)c2ccc(C)cc2)cc1	.	3	i	19	99	.	.
COc1ccc(S(=O)(=O)N(C)C[C@@H]2Oc3c(NC(=O)Nc4ccc5c(c4)OCO5)cccc3C(=O)N([C@H](C)CO)C[C@H]2C)cc1	-1	.	.	.	.	.	.
Cc1ccc(-c2nnc(-c3ccc(NC(=O)Cc4cccs4)cc3)o2)cc1	-5	7	+	-3	104	i	0
C[C@H](NC(=O)[C@@H]1Cc2ccccc2CN1)C(=O)Nc1ccc2c(c1)OCO2	.	-1	i	-1	98	.	.
O=[N+]([O-])c1ccccc1SN(Cc1ccccc1)c1ccccn1	.	1	i	-1	124	i	0
COc1ccc(OC)c(NC(=O)CNC(=O)c2ccc([N+](=O)[O-])cc2)c1	.	11	i	1	98	i	0
CCOc1cc(C(=O)Nc2ccc(C)cc2O)ccc1OCC(=O)N1CCOCC1	.	21	+	2	118	i	2
COc1cccc(NC(=O)CSc2nnc(-c3ccco3)c(-c3ccco3)n2)c1	-4	-7	+	4	76	i	0
CCOC(=O)/C=C1\Nc2ccccc2OC1=O	.	0	+	2	94	i	0
C[C@H](O)C#Cc1cnc2c(c1)C(=O)N([C@H](C)CO)C[C@H](C)[C@@H](CN(C)C(=O)CN1CCOCC1)O2	1	.	.	.	.	.	.
CO[C@@H]1CN(C)C(=O)c2cc(NC(=O)c3cccc(F)c3)ccc2OC[C@@H](C)NC[C@H]1C	-2	.	.	.	.	.	.
Nc1ccccc1O	9	-8	i	9	115	.	.
CCCNC(=O)Nc1ccc2c(c1)C(=O)N(C)C[C@H](OC)[C@@H](C)CN(Cc1cncnc1)[C@H](C)CO2	0	.	.	.	.	.	.
COc1ccc(NC(=O)N(C)C[C@@H]2Oc3ccc(NS(=O)(=O)c4ccc(Cl)cc4)cc3C(=O)N([C@H](C)CO)C[C@H]2C)cc1	5	.	.	.	.	.	.
SMILES	RAD54 branch	Vif imaging	Myeloid diff MLP	Glyco luc inh	ABCB6 inh 2	Myeloid diff CP1	GFP autofluor
O=C(CC1CC1)N1CC[C@H]2[C@H](CO)Nc3ccc(-c4ccccc4)cc3[C@H]21	-8	.	.	.	.	.	.
COc1ccc(S(=O)(=O)N2C3CCC2CC(NC(=O)C2CC2)C3)cc1 (stereo unspecified)	-3	-4	i	1	90	i	0
Cn1c(=O)c2cc(NC(=O)CCc3ccc(O)cc3)ccc2n1Cc1cccc(C(F)(F)F)c1	-5	-2	+	-3	90	i	1
Cc1cc(C)n(-c2cc(N3CCN(S(=O)(=O)c4ccc(Br)cc4)CC3)ccc2[N+](=O)[O-])n1	-1	1	i	-7	98	i	0
CC(C)Nc1nc2ccccc2c(=O)[nH]1	4	13	i	0	95	.	.
CC(Oc1ccc2c3c(c(=O)oc2c1)CCCC3)C(=O)NCCN1CCOCC1 (stereo unspecified)	-2	-11	?	0	104	.	.
COc1ccc(CN=CC2=C(O)CNC2=O)cc1OC	8	5	i	0	99	i	0
COc1cc(CNc2ccc3[nH]c(=O)[nH]c3c2)ccc1OCc1ccc(F)cc1	5	-1	i	-4	97	i	0
O=C(CN1CCOCC1)Nc1ccc(Cl)cc1	5	-5	i	1	90	.	.
COc1ccc(CCNC(=O)c2ccn[nH]2)cc1OC	-1	10	+	1	94	i	0
Cc1nc(SCC(=O)N2CC(=O)Nc3ccccc32)nc(C)c1C	.	6	i	-1	97	.	.
C[C@@H]1CN([C@H](C)CO)C(=O)c2cc(NC(=O)CCC(F)(F)F)ccc2O[C@H]1CN(C)S(=O)(=O)c1cn(C)cn1	18	.	.	.	.	.	.
CC1(C(=O)NC2CCCCC2)CCC(=O)N1Cc1cccs1 (stereo unspecified)	1	.	i	0	98	i	0
Fc1ccc(C2=CC(c3ccc(Br)o3)n3ncnc3N2)cc1 (stereo unspecified)	.	-1	i	-4	133	.	.
O=C(CNC(=O)OCc1ccccc1)NC1CCCCCCC1	-7	4	+	-1	99	i	0
CN(C)CC#Cc1ccc([C@H]2[C@@H](CO)N3CCCCN(C(=O)C4CCCC4)C[C@@H]23)cc1	3	.	.	.	.	.	.
COc1ccc2nc(NC(=O)c3ccc([N+](=O)[O-])o3)sc2c1	2	-2	i	?	103	i	1
COc1cc(-c2c(C(C)=O)c(C)nc3c2C(=O)c2ccccc2-3)cc(OC)c1OC	6	15	i	1	99	.	.
Cc1cc(C)n2ncc(C(=O)NCc3cccnc3)c2n1	-4	-6	+	0	98	i	0
